Screens (PubChem)
Sampled rows, rich in hits. Any-hit rate of the full collection: about 3.4%.
PAX8 inh HTS = inhibitors of PAX8-driven TPO luciferase reporter, primary screen, RMG-I cells, single concentration; SteadyGlo, 24 h; inhibition, % at 12.6 µM; 360,000 compounds, 1.2% hits;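 active = mean replicate inhibition at least 60% with every replicate also reaching 60%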;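 note: luciferase light reporting Pax8 driven TPO promoter activity; plate controls were median of neutral control wells for no effect and mitoxantrone controls for full effect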
EWS-Fli inh = EWS/Fli-driven NR0B1 reporter inhibitors, primary screen, A673 cells, NR0B1 luciferase, luminescence, MLPCN library. inhibition, % at 12.6 µM. viability-normalised. 350,000 compounds, 0.67% hits;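 active = mean inhibition of at least 50% after viability correction, with every replicate also passing that limit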;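 note: firefly luciferase signal divided by Alamar Blue viability fluorescence both relative to DMSO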
rRNA inh HTS = reduced GFP signal of wild-type E. coli, primary screen, bacterial rRNA inhibitor project, GFP/RFP fluorescence, OD600, single point. AID 720706, 2013. 350,000 compounds, 1.6% hits. GFP signal change (wild-type ribosome), % (concentration not given with the values). E. coli WT GFP vs humanized-ribosome RFP mutants, 24 h; active compounds read low; DMSO median 0, no signal -100;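 active = significant combined selectivity score with lowered wild-type GFP, culture density cut under 30%, mutant RFP and density less affected; inactive = any of these conditions unmet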
LGR2 antag = inhibitors of bursicon-induced LGR2 CRE-luciferase signal, primary screen, cell-based, HEK293, CRE-luciferase reporter, bursicon stimulation; 380,000 compounds, 0.35% hits; Drosophila bursicon receptor LGR2 (rickets); inhibition, % at 9.99 µM; bursicon-stimulated, 4 h;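 active = drop in luminescence signal, shown as inhibition above about 50% in the replicate tests, limit read from the data, passing the limit was not always enough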;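 note: agonist challenge used bursicon conditioned medium at about half maximal strength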
SIRT5 inh = SIRT5 desuccinylase inhibitors, primary screen, biochemical, fluorescence imaging, single point, set 5. 330,000 compounds, 1.1% hits. NAD-dependent protein deacylase sirtuin-5, mitochondrial (Homo sapiens), Q9NXA8. inhibition, % at 15 µM. Purified SirT5, succinyl-peptide AMC, trypsin-coupled fluorescence; in the data active = inhibition above about 15%
Target sequence (Q9NXA8 whole entry, looked up): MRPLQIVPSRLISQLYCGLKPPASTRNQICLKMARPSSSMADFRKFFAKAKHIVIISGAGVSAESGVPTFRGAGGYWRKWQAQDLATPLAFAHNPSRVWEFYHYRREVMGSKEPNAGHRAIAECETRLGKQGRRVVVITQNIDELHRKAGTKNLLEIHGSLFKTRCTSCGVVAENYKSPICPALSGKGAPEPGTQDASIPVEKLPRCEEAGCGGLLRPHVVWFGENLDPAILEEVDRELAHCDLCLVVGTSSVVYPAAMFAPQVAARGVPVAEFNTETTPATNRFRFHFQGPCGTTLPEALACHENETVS
PGC1a acetyl inh = inhibitors of PGC1a acetylation signal, primary screen, cell-based, U2OS, AlphaScreen, inhibitor mode | 350,000 compounds, 0.17% hits | AID 651687, 2012 | AlphaScreen anti-acetyl-lysine; with virally co-expressed GCN5 acetyltransferase | inhibition, % at 15.6 µM;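 active = every replicate shows inhibition of at least 40%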;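 note: 0% = neutral control wells and 100% = positive control wells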
The depositor's hits bear a star; / = no result shown; ! = not active in a repeat.

SMILES	PAX8 inh HTS	EWS-Fli inh	rRNA inh HTS	LGR2 antag	SIRT5 inh	PGC1a acetyl inh
C[C@@H]1CN([C@H](C)CO)C(=O)Cc2cc(NS(=O)(=O)c3ccccc3)ccc2O[C@@H]1CN(C)S(=O)(=O)c1ccc(Cl)cc1	104*	19	0	-3	/	3
CC1CCN(C(=S)NC(=O)c2cccs2)CC1	-17	26	-22*	27	-2	-3
Cc1ccc(S(=O)(=O)N(C)C[C@@H]2OCCCC[C@H](C)Oc3ccc(NS(=O)(=O)c4ccccc4)cc3C(=O)N([C@@H](C)CO)C[C@@H]2C)cc1	20	9	-1	18	1	-9
COc1cccc(/C=N/Nc2ncccc2[N+](=O)[O-])c1OC	35	66*	12	97*	1	11
O=C1/C(=C/c2ccc(Br)cc2)Oc2cc(O)ccc21	-102	-28	1	-27	-1	/
CN(C)S(=O)(=O)c1cccc(N=C2NN=C(c3ccccc3)CS2)c1	73*	18	4	11	-3	/
COc1ccc2c3c([nH]c2c1)[C@H](CO)NCC31CCN(C(=O)Cc2ccncc2)CC1	/	/	-2	/	/	/
Cc1ccc(S(=O)(=O)Nc2ccc3c(c2)C(=O)N([C@@H](C)CO)C[C@@H](C)[C@@H](CN(C)Cc2ccc(C(=O)O)cc2)O3)cc1	-10	6	4	9	3	3
O=C1C=CC(c2c[nH]c3ccccc23)CC1 (stereo not drawn)	37	18	-14*	-6	-1	/
C[C@H]1CCCCO[C@H](CN(C)Cc2ccc(C(F)(F)F)cc2)[C@@H](C)CN([C@@H](C)CO)C(=O)c2cc(NC(=O)NC3CCCCC3)ccc2O1	10	16	2	-1	-1	4
Cc1sc2ncnc(N3CCCC(C)C3)c2c1C (stereo not drawn)	-9	3	-28*	5	-1	2
COc1ccc(OCCNC(=O)/C=C/c2ccc([N+](=O)[O-])cc2)cc1	107*	3	0	8	-2	-2
CC(C)(C)c1ccc(C(=O)O/N=C(\N)c2ccccc2)cc1	30	76*	-51	91*	0	/
CO[C@H]1CN(C)C(=O)c2ccc(NC(=O)CC(F)(F)F)cc2OC[C@H](C)N(C(=O)C2CCOCC2)C[C@@H]1C	/	1	2	-8	-1	13
COc1c(O)cc2c(c1O)C1OC(CO)C(O)C(O)C1OC2=O (stereo not drawn)	-15	-5	-22*	-5	-5	9
O=C(COc1ccccc1Cl)Nc1cccc(S(=O)(=O)N2CCCC2)c1	2	15	-34*	-2	-5	-4
CCOC(=O)c1c(CS(=O)(=O)c2ccccc2)n(C)c2cc(Br)c(O)c(CN(C)C)c12	16	13	-9	4	/	-22
O=C(NCc1ccccc1)[C@H]1CCCN1C(=O)[C@H]1CCCN1C(=O)c1cccc2ccccc12	8	-3	-3	-11	/	/
CC(C)(C)c1ccc(-c2nc(N)nc(N)n2)cc1	-36	-80	11	-27	-3	0
COCCOC(=O)N1C(=O)[C@@]2(c3cc(C#CC4(O)CCCCCC4)ccc31)[C@H](c1ccccc1OCCO)N1[C@H](c3ccccc3)[C@H](c3ccccc3)OC(=O)[C@H]1[C@@H]2C(=O)N1CCc2cc(OC)c(OC)cc2C1	/	9	/	/	-2	3
C[C@H]1CN([C@@H](C)CO)S(=O)(=O)c2ccc(C#Cc3ccccc3F)cc2O[C@H]1CN(C)C(=O)c1ccc2c(c1)OCO2	90*	22	0	10	17*	5
O=C(NCC[C@@H]1CC[C@@H](NS(=O)(=O)c2cccc(F)c2)[C@@H](CO)O1)Nc1cc(F)ccc1F	12	-4	-4	16	3	-15
CC(=O)Nc1ccc(S(=O)(=O)NCCC(=O)OC(C)C(=O)c2ccc(C)cc2)cc1 (stereo not drawn)	5	6	-3	6	3	/
CCC(=O)N1C[C@@H](C)[C@@H](OC)CN(C)C(=O)c2cc(NC(=O)C3CC3)ccc2OC[C@H]1C	/	0	-1	4	-6	4
COc1cccc2c1C(=O)c1c(O)c3c(c(O)c1C2=O)C[C@@](O)(C(=O)CO)C[C@@H]3O[C@H]1C[C@H](N)[C@H](O)[C@H](C)O1	104*	47	/	/	-2	-19
SMILES	PAX8 inh HTS	EWS-Fli inh	rRNA inh HTS	LGR2 antag	SIRT5 inh	PGC1a acetyl inh
CCOc1ccccc1NC(=O)c1nc(S(=O)(=O)Cc2cccc(C)c2)ncc1Cl	132*	58*	2	4	-2	/
CN1CCN(S(=O)(=O)c2cccc(C(=O)N3CCN(c4ccccc4)CC3)c2)CC1	-10	0	14	-2	17*	13
CCCCSCCCNC(=S)Nc1ccccc1C	5	15	-17	-16	3	5
CCOc1ccc(CCNC(=O)c2cccc(S(=O)(=O)N3CCN(C(C)=O)CC3)c2)cc1OCC	-6	-7	7	-13	21*	-25
CCCC(=O)N1CCN(c2nc3ccc(Br)cc3s2)CC1	-164	/	-32	-52	-3	-8
C[C@@H]1CCCCO[C@@H](CN(C)C(=O)Nc2ccc(C(F)(F)F)cc2)[C@@H](C)CN([C@H](C)CO)C(=O)c2cc(NS(=O)(=O)c3ccccc3)ccc2O1	3	-9	5	5	2	-7
Cc1noc(C)c1S(=O)(=O)Nc1ccc2c(c1)C(=O)N([C@H](C)CO)C[C@H](C)[C@@H](CN(C)Cc1ccc3c(c1)OCO3)OCCCC[C@H](C)O2	-9	-11	3	7	8	6
C[C@H](CO)N1C[C@H](C)[C@H](CN(C)C(=O)Nc2ccc3c(c2)OCO3)OCCCC[C@H](C)Oc2ccc(NS(=O)(=O)c3cn(C)cn3)cc2C1=O	/	-7	0	1	0	7
C[C@@H]1CCCCO[C@H](CN(C)Cc2ccc(C(F)(F)F)cc2)[C@H](C)CN([C@@H](C)CO)C(=O)c2cc(NC(=O)Cc3ccccc3)ccc2O1	65*!	14	-3	32	-1	-5
CCOc1ccc(NC(=O)N(CCC(C)C)C2CCN(C(C)=O)CC2)cc1	/	/	/	/	/	3
Clc1ccc(CNC2CCN(Cc3ccccc3)CC2)cc1	13	13	11	-8	-1	2
Cc1[nH]n(-c2ccc(Cl)cc2)c(=O)c1C=NC12CN3CN(CN(C3)C1)C2	81*	7	14	7	2	/
C/C=C(\C)C(=O)OC1CC(C)(C)C[C@H]2C3=CC[C@@H]4[C@@]5(C)CCC(O[C@@H]6O[C@@H](C(=O)O)[C@@H](O)C(O[C@@H]7OC[C@H](O)[C@@H](O)[C@@H]7O[C@@H]7OC(CO)C(O)[C@@H](O)[C@@H]7O)C6O[C@@H]6OC(CO)C(O)C(O)C6O)[C@@](C)(CO)[C@@H]5CC[C@]4(C)[C@]3(C)CC(O)[C@@]12CO (stereo partly drawn)	75*	24	18	8	1	-96
Cc1ccccc1-c1ccc([C@@H]2[C@@H](CO)N3CCCCN(S(=O)(=O)c4ccc(F)cc4)C[C@H]23)cc1	-9	14	-54	3	/	-5
